Assay outcomes: PubChem, National Center for Advancing Translational Sciences (NCATS)
MCF10A rereplic: A quantitative high throughput screen for small molecules that induce DNA re-replication in MCF 10a normal breast cells; MCF 10A DNA re-replication, Hoechst nuclear intensity, 48 h; Potency, µM (top dose mostly 46.1 µM), actives largely listed as activators; 2.9% of 350,000 active; further: nearly all actives have a fitted effect of over 50% in size
KB-V1 MDR tox: qHTS assay for MDR1-selective chemotherapeutics: Primary screen using the drug-selected MDR subline cells KB-V1. KB-V1 MDR cells viability, CellTiter-Glo, 72 h. Potency, µM (doses to about 46.1 µM), hits mostly cytotoxic. 3.4% of 400,000 active. AID 1347076, 2019; further: nearly all actives have a fitted effect of over 60% in size
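In this primary screen, KB-V1 cells overexpressing P-gp are incubated with library compounds (lowest to highest concentration) for 72 h at 37 degrees C before a luminescent ATP viability read.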
SW480 rerep: A quantitative high throughput screen for small molecules that induce DNA re-replication in SW480 colon adenocarcinoma cells; SW480 DNA re-replication, Hoechst DNA content imaging, 48 h; Potency, µM (top dose mostly 46.1 µM), actives largely listed as activators; 1.8% of 340,000 active; AID 624297, 2012; further: nearly all actives have a fitted effect of over 55% in size
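Image-based DNA-content assay: after two days of treatment, nuclei were labelled with the DNA dye Hoechst and imaged, and hits were compounds raising the count of nuclei showing high fluorescence intensity.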
HT1080NT lethal: qHTS for induction of synthetic lethality in tumor cells producing 2HG: qHTS for the HT-1080-NT fibrosarcoma cell line; HT-1080-NT fibrosarcoma viability, CellTiter-Glo ATP luminescence, 48 h; Potency, µM (doses to about 46.1 µM), most hits filed as cytotoxic; 1.6% of 360,000 active;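 further: NT is the 2HG producing partner of a matched IDH1 knockdown line; nearly all actives have a fitted effect of over 55% in size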
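Luminescent CellTiter-Glo readout after 48 hours of compound exposure at 37 degrees C defined viability of HT-1080-NT cells. Activity was normalized to DMSO wells and cell-free media wells; concentration-response curves were fitted and assigned curve classes.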
KB-3-1 tox: qHTS assay for MDR1-selective chemotherapeutics: Primary screen using the parental adenocarcinoma cell KB-3-1; KB-3-1 viability, CellTiter-Glo ATP luminescence, 72 h; Potency, µM (highest dose often 46.1 µM), hits mostly cytotoxic; 1.4% of 400,000 active; AID 1347075, 2019; further: nearly all actives have a fitted effect of over 60% in size
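Parental KB-3-1 viability, qHTS format: 72 h compound exposure, 37 °C; CellTiter-Glo; media-only wells and DMSO plates as controls; concentration-effect fits on corrected data.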
HT1080 IDH1KD tx: qHTS for induction of synthetic lethality in tumor cells producing 2HG: qHTS for the HT-1080-IDH1KD cell line | HT-1080 IDH1 knockdown viability, ATP luminescence, 48 h | Potency, µM (series often up to 46.1 µM), hits mostly cytotoxic | 2% of 360,000 active | AID 686971, 2013
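Cytotoxicity counter-line: IDH1KD HT-1080, 48 h, CellTiter-Glo. Curves classed by r2, magnitude and activity.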
Numbers stand for hits; . = inactive; ? = inconclusive; / = not tested or not shown; [ ] = remark or other dose. A selection: hits, their analogues and other compounds. The true share with any hit is near 7.9%. The call rests on the fitted dose curve; in most records, active means well fitted curve in the direction sought with a large enough effect; inconclusive means small, poorly fitted or top-dose-only effect, or another doubt; inactive means no such curve, though single readings can be large; an effect the other way counts as inactive or inconclusive.

SMILES	MCF10A rereplic	KB-V1 MDR tox	SW480 rerep	HT1080NT lethal	KB-3-1 tox	HT1080 IDH1KD tx
Cc1ccc(-c2ccc(/C=N\NC(=O)c3cc4c(ccc5ccccc54)o3)o2)cc1[N+](=O)[O-]	7.3µM	?	.	?	?	.
Cc1occc1C(=O)N/N=C/c1ccc2c(c1)OCO2	.	7.3µM	.	9.2µM	15µM	8.2µM
CCOC(=O)Cc1csc(NC(=O)c2cc(C)c(C)s2)n1	.	18.4µM	.	.	?	.
CC(C)Cc1ccc(C(C)/C=C2/CCC(CN3CCCCC3)C2=O)cc1 (stereo not given)	14.6µM	?	?	?	?	?
Cc1cc2nc(-c3cccc(Cl)c3)c(Cc3ccccc3)n2c(C)c1Br	/	.	/	.	.	.
Cn1c(=O)c2c(nc(-c3ccccc3)n2C)n(Cc2ccccc2)c1=O	.	15µM	.	.	.	.
O=C(CSc1ncc(C(F)(F)F)cc1Cl)N1CCN(S(=O)(=O)c2ccc3ccccc3c2)CC1	.	5.8µM	.	.	.	?
CCOc1cc(C(=O)Nc2ccc3oc(-c4ccc(CC)cc4)nc3c2)cc(OCC)c1OCC	/	.	/	/	.	/
CCCCc1nn2c(=O)cc(COC(=O)c3cccc(NC(=O)c4cccc(Cl)c4)c3)nc2s1	/	?	/	/	.	/
CC(Oc1cccc(Cl)c1)C(=O)Nc1ccc(N2CCOCC2)cc1N1CCOCC1 (stereo not given)	?	16µM	.[9.22 µM]	.	.	.
CC(=O)c1ccc(NC(=O)CSc2ccc3nc(-c4ccccc4)cn3n2)cc1	/	.	/	/	.	/
COc1cccc(NC(=O)N2CCCC(C(=O)Nc3ccccc3OC)C2)c1 (stereo not given)	.	21µM	.	.	.	.
COc1cc(SC)ccc1C(=O)Nc1ccncc1	.	?	.	.	.	.
CCOC(=O)CSc1nc2sc3c(c2c(=O)n1-c1ccc(OC)cc1)CC(C(C)C)OC3 (stereo not given)	/	.	/	/	.	/
O=C(CSc1nnnn1-c1ccccc1)Nc1ccc(N2CCOCC2)c(Cl)c1	.	.	.	.	.	.
CCc1cc2c(=O)c(-c3ccc4c(c3)OCCO4)coc2cc1OS(C)(=O)=O	.	?	9.2µM	.	?	?
Cc1ccc(-n2cc(C(=O)c3cc(Cl)ccc3O)cc(C#N)c2=O)cc1	?	16µM	.	.	.	.
C=CCOc1c(Br)cc(CNc2ccc(NC(=O)C(C)C)c(OC)c2)cc1OC	5.8µM	4.1µM	18µM	?	?	?
CCOC(=O)C1c2cccc(O)c2CCN1C(C)=O (stereo not given)	/	.	/	.	.	.
COc1ccccc1N1CCN(C(=O)CN(Cc2ccccc2)S(C)(=O)=O)CC1	.	10µM	.	.	.	.
CC1=Nc2cc(C(=O)O)ccc2Sc2c(C)ccc(C)c21	.	.	.	.	.	.
Cc1ccc(S(=O)(=O)C(C#N)c2nc3ccccc3nc2N2CCCC2)cc1 (stereo not given)	?	18µM	.	.	.	.
Cc1ccc(C)c(-c2cc(C(=O)NCc3cccs3)c3ccccc3n2)c1	?	12µM	?	.	.	.
COc1cc(-c2noc(C)c2C(=O)NCCc2c[nH]c3ccccc23)cc(OC)c1OC	?	?	.	.	.	.
O=C(NCc1ccc(F)c(F)c1)C1Cc2c(-c3ccc4c(c3)OCO4)ccnc2O1 (stereo not given)	/	4.1µM	/	?	8.2µM	?
SMILES	MCF10A rereplic	KB-V1 MDR tox	SW480 rerep	HT1080NT lethal	KB-3-1 tox	HT1080 IDH1KD tx
Cc1cccc2cc(C#N)c(NCCNS(=O)(=O)c3ccc4c(c3)OCCO4)nc12	?	23.1µM	16.4µM	.	.	.
COC(=O)c1cc2oc3ccccc3c2n1Cc1nc(-c2ccc(OC)cc2)oc1C	/	?	/	/	.	/
O=C(C1=C[C@@H](C2CC2)C[C@@H](OCc2ccc(CO)cc2)O1)N1CCOCC1	.	.	.	.	.	.
COc1ccccc1NC(=S)N/N=C/c1cccc(C)c1	?	?	?	.	15µM	.
COc1ccc(CNC(=O)C2Cc3c(-c4ccc5c(c4)OCO5)ccnc3O2)cc1OC (stereo not given)	/	9.2µM	/	?	21µM	?
Cc1nn(-c2ccc(Cl)cc2)c(=O)c2ccccc12	.	.	.	.	.	.
CCc1c(C)nc(N)n2c(SCC(=O)Nc3ccccc3OC)nnc12	.	?	.	.	.	.
O=C(COC(=O)C1(c2ccc(F)cc2)CCCC1)N1CCc2ccccc21	.	20.6µM	.	.	.	.
Cc1cc(C)nc(/N=C(\N)Nc2cccc(OCc3ccccc3)c2)n1	13µM	5.8µM	?	?	?	?
c1ccc(N2CCOCCOCCOCCOCCOCC2)cc1	.	.	.	.	.	.
O=c1[nH]c(CSc2nnc(Nc3ccccc3)s2)nc2ccccc12	.	.	16µM	.	.	.
Cc1nc2c(OCc3ccc(C(F)(F)F)cc3)cccn2c1N(C)CC1CC1	/	.	/	6.5µM	.	?
COC(=O)c1cccc(NC(=O)CCc2cc(OC)c(OC)c(OC)c2)c1	.	.	.	.	.	.
COc1cc(OC)c(NC(=O)c2sc3nc4n(c(=O)c3c2C)CCCC4)cc1Cl	/	.	/	/	.	/
O=C(CSc1nnc(CN2CCOCC2)n1-c1ccc(Cl)cc1)Nc1ccc2c(c1)OCO2	.	10µM	.	.	.	.
N/C(=N\OC(=O)COc1ccc(Cl)cc1Cl)c1cccnc1	.	?	13µM	.	.	.
CCC(=O)N1N=C(c2cccs2)CC1c1ccc(C)cc1 (stereo not given)	.	.	.	.	.	.
COc1ccc(C(CCc2ccc(C)o2)NC(=O)Nc2ccc(OC)cc2OC)cc1 (stereo not given)	.	7.31µM	.	.	.	?
CCOC(=O)c1c(NC(=O)COc2cccc(C(F)(F)F)c2)sc2c1CCCCC2	/	.	/	/	?	/
CN(Cc1ccc(Cl)cc1Cl)C(=O)CNC(=O)c1ccco1	.	.	.	.	.	.
CN(C(=O)C(C)(C)C)[C@H]1C[C@H]2c3[nH]c4ccccc4c3CCN2C(=O)[C@H]1CO	/	.	/	.	.	.
CCc1ccc(OC2(C)CCN(Cc3ccc4c(c3)OCCO4)C2)cc1 (stereo not given)	/	.	/	?	.	?
COc1ccc(CC(=O)NO)cc1OC	/	/	/	.	/	.
CCOC(=O)N1CCC(NC(=O)c2ccc3c(c2)N(Cc2ccccc2C)C(=O)c2ccccc2S3=O)CC1 (stereo not given)	/	?	/	/	.	/
COc1cc(CNC(=O)CSCc2nc3cccnc3n2C2CCCCC2)cc(OC)c1OC	/	.	/	/	.	/
